Reference: the supplement of paper PMC6555819

Tested on: FXR:RXRa (NR concentration 270 nM, RXRa partner concentration 90 nM)
Assay: PBM binding z-score (relative to random genomic background probes); higher = stronger binding; sequences stand for … in GC…GCGATTGACAGCGTAGAATGAAGG
Method in brief: (§1)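 On custom Agilent 4×180K arrays, double-stranded probes with 34-nt variable regions carried direct-repeat seeds, single-nucleotide variants, half-site ablations or random human genomic background. Ligand-free nuclear receptor dimers were applied for 1 h, and binding was read with antibodies against each partner (one per run). Binding z-scores come from regression-normalized fluorescence, with the random background probes as reference.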

Row | Sequence | PBM binding z-score
1 | CTATGTAGGGTAAGGGGGTCATTCAGTTTGAAAG | 5.03
2 | TCGAGAAGGTTACGGGGGCATTCAGGGATGAAGA | 4.57
3 | TCGAGTAGGTTACGGGGGTATTCAGGGATGAAGA | 1.78
4 | CCGAGTAGGTTACGAGGGGGCATTTAGTGCGAAT | 2.43
5 | TCGAGTAGGTTACAGGGGCATTCAGGGATGAAGA | 0.886
6 | CCGAGTAGGTTACGACGGGGCATTCAGTGCGAAT | -0.0135
7 | CCGAGTAGGTTACGAGGGGGCATGCAGTGCGAAT | 1.91
8 | CTATGCAGGTTAAGGGGGTCATTCAGTTTGAAAG | 5.02
9 | TCGAGTAGGGTACGGGGGCATTCAGGGATGAAGA | 2.34
10 | CCGAGTAGGTTACGAGCGGGCATTCAGTGCGAAT | 0.242
11 | CCGAGTAGGTTACGAGGGGGCCTTCAGTGCGAAT | 0.952
12 | TCGAGTAGGTTAGGGGGGCATTCAGGGATGAAGA | 3.28
13 | CTATGTAGGTTAAGGGGTTCATTCAGTTTGAAAG | 2.03
14 | CTATGTAGGTTAAGGGGGTCAATCAGTTTGAAAG | 4.51
15 | CCGAGTAGGTTACGAGGGGGCATTCACTGCGAAT | 2.07
16 | TCGAGTAGGTTACGGGGGCATTCCGGGATGAAGA | 2.68
17 | CTATGTAGTTTAAGGGGGTCATTCAGTTTGAAAG | 4.48
18 | CCGAGTAGGTTACGAGGGGGCAATCAGTGCGAAT | 2.55
19 | CTAGGTAGGTTAAGGGGGTCATTCAGTTTGAAAG | 4.79
20 | CTATGTATGTTAAGGGGGTCATTCAGTTTGAAAG | 4.79

Row | Sequence | PBM binding z-score
21 | CCGAGTAGATTACGAGGGGGCATTCAGTGCGAAT | 0.841
22 | CCGAGTAGGTTACGAGGGGGCACTCAGTGCGAAT | 2.63
23 | CCGAGTAGGTTGCGAGGGGGCATTCAGTGCGAAT | 1.26
24 | TCGAGTTGGTTACGGGGGCATTCAGGGATGAAGA | 2.61
25 | CTACGTAGGTTAAGGGGGTCATTCAGTTTGAAAG | 5.02
26 | CTTTGTAGGTTAAGGGGGTCATTCAGTTTGAAAG | 5.24
27 | CTATGTAGGTTAAGGGGGTCATTAAGTTTGAAAG | 4.76
28 | TCGAGTAGGTTACGGTGGCATTCAGGGATGAAGA | 0.0909
29 | CTATGTAGGTTAAGGGGCTCATTCAGTTTGAAAG | 0.164
30 | TCGAATAGGTTACGGGGGCATTCAGGGATGAAGA | 3.92
31 | CTATGTAGGTTAAGGGGATCATTCAGTTTGAAAG | 0.585
32 | CCGAGTAGGTTATGAGGGGGCATTCAGTGCGAAT | 3.13
33 | CAGAGTAGGTTACGAGGGGGCATTCAGTGCGAAT | 3.11
34 | CCGAGTAGGTTACGAGGCGGCATTCAGTGCGAAT | -0.0338
35 | CTATGTAGGTTAAGTGGGTCATTCAGTTTGAAAG | 1.59
36 | TCGAGTAAGTTACGGGGGCATTCAGGGATGAAGA | 1.79
37 | TCGAGTAGGTTACGGGGGCATTAAGGGATGAAGA | 2.01
38 | CTATGTAGGTTAAGGGGGTCATCCAGTTTGAAAG | 4.86
39 | TCGAGTAGTTTACGGGGGCATTCAGGGATGAAGA | 1.17

Tested on: LXRa:RXRa (NR concentration 270 nM, RXRa partner concentration 90 nM)
Assay: as above
Method in brief: as §1

Row | Sequence | PBM binding z-score
40 | CTATGTAGGGTAAGGGGGTCATTCAGTTTGAAAG | 4.71
41 | TCGAGAAGGTTACGGGGGCATTCAGGGATGAAGA | 4.21
42 | TCGAGTAGGTTACGGGGGTATTCAGGGATGAAGA | 2.4
43 | CCGAGTAGGTTACGAGGGGGCATTTAGTGCGAAT | 7.16
44 | TCGAGTAGGTTACAGGGGCATTCAGGGATGAAGA | 1.08
45 | CCGAGTAGGTTACGACGGGGCATTCAGTGCGAAT | 5.81
46 | CCGAGTAGGTTACGAGGGGGCATGCAGTGCGAAT | 6.78
47 | CTATGCAGGTTAAGGGGGTCATTCAGTTTGAAAG | 5.01
48 | TCGAGTAGGGTACGGGGGCATTCAGGGATGAAGA | 2.37
49 | CCGAGTAGGTTACGAGCGGGCATTCAGTGCGAAT | 7.14
50 | CCGAGTAGGTTACGAGGGGGCCTTCAGTGCGAAT | 2.66
51 | TCGAGTAGGTTAGGGGGGCATTCAGGGATGAAGA | 3.15
52 | CTATGTAGGTTAAGGGGTTCATTCAGTTTGAAAG | 3.21
53 | CTATGTAGGTTAAGGGGGTCAATCAGTTTGAAAG | 4.86
54 | CCGAGTAGGTTACGAGGGGGCATTCACTGCGAAT | 7.18
55 | TCGAGTAGGTTACGGGGGCATTCCGGGATGAAGA | 2.91
56 | CTATGTAGTTTAAGGGGGTCATTCAGTTTGAAAG | 4.76
57 | CCGAGTAGGTTACGAGGGGGCAATCAGTGCGAAT | 6.66
58 | CTAGGTAGGTTAAGGGGGTCATTCAGTTTGAAAG | 4.89
59 | CTATGTATGTTAAGGGGGTCATTCAGTTTGAAAG | 5

Row | Sequence | PBM binding z-score
60 | CCGAGTAGATTACGAGGGGGCATTCAGTGCGAAT | 2.24
61 | CCGAGTAGGTTACGAGGGGGCACTCAGTGCGAAT | 6.57
62 | CCGAGTAGGTTGCGAGGGGGCATTCAGTGCGAAT | 2.94
63 | TCGAGTTGGTTACGGGGGCATTCAGGGATGAAGA | 2.2
64 | CTACGTAGGTTAAGGGGGTCATTCAGTTTGAAAG | 5.26
65 | CTTTGTAGGTTAAGGGGGTCATTCAGTTTGAAAG | 5.35
66 | CTATGTAGGTTAAGGGGGTCATTAAGTTTGAAAG | 4.56
67 | TCGAGTAGGTTACGGTGGCATTCAGGGATGAAGA | 0.257
68 | CTATGTAGGTTAAGGGGCTCATTCAGTTTGAAAG | 0.226
69 | TCGAATAGGTTACGGGGGCATTCAGGGATGAAGA | 3.9
70 | CTATGTAGGTTAAGGGGATCATTCAGTTTGAAAG | 0.973
71 | CCGAGTAGGTTATGAGGGGGCATTCAGTGCGAAT | 6.86
72 | CAGAGTAGGTTACGAGGGGGCATTCAGTGCGAAT | 7.18
73 | CCGAGTAGGTTACGAGGCGGCATTCAGTGCGAAT | 0.596
74 | CTATGTAGGTTAAGTGGGTCATTCAGTTTGAAAG | 2.35
75 | TCGAGTAAGTTACGGGGGCATTCAGGGATGAAGA | 1.83
76 | TCGAGTAGGTTACGGGGGCATTAAGGGATGAAGA | 2.81
77 | CTATGTAGGTTAAGGGGGTCATCCAGTTTGAAAG | 4.86
78 | TCGAGTAGTTTACGGGGGCATTCAGGGATGAAGA | 2.22
